Activity calls are given as the source filed them. How the source made its calls: active means hit-call score of the fitted dose curve at least 0.9, where 1 is the maximum; inactive means score below 0.9.

For orientation: AC50 means the concentration at which the activity in the assay is half-maximal.

Read-out in assay [1]: Urokinase-type plasminogen activator receptor (uPAR), PLAUR (gene 5329)
The experiment in a line: BSK_4H_uPAR: BioMAP Diversity Plus: 4H Assay for Urokinase-type plasminogen activator receptor (uPAR) Biomarker Activity (AID 2283030). The settings on record: primary human endothelial cells (HUVEC); actives raise or lower the signal. The procedure, abridged: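 HUVEC, 24 h post-dose; uPAR by ELISA; bidirectional fit vs DMSO baseline.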

Read-out in assay [2]: Vascular endothelial growth factor receptor 2 (Homo sapiens) (UniProt P35968)
Briefly: BSK_4H_VEGFRII: BioMAP Diversity Plus: 4H Assay for Vascular endothelial growth factor receptor 2 (VEGFR2) Biomarker Activity (AID 2283031). The settings on record: primary human endothelial cells (HUVEC); actives raise or lower the signal. Summed up:
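HUVEC (human primary), 4H system; 24 h post-dose; VEGFRII by ELISA; bidirectional curve fit vs DMSO baseline; gain or loss of signal scored.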

Read-out in assay [3]: Human Leukocyte Antigen - DR isotype (HLADR), HLA-DRA (gene 3122)
The experiment in a line: BSK_BE3C_HLADR: BioMAP Diversity Plus: BE3C Assay for Human Leukocyte Antigen - DR isotype (HLADR) Biomarker Activity (AID 2283032). The settings on record: primary human bronchial epithelial cells; actives raise or lower the signal. Summed up: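 Chemicals are dosed onto BE3C bronchial epithelial cultures of human origin and left 24 h. HLA-DR is then measured by ELISA, and the endpoint is fitted in both directions using DMSO as the activity baseline.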

Read-out in assay [4]: Interferon-gamma inducible Protein 10 (IP10), CXCL10 (gene 3627)
Briefly: BSK_BE3C_IP10: BioMAP Diversity Plus: BE3C Assay for Interferon-gamma inducible Protein 10 (IP10) Biomarker Activity (AID 2283034). To be noted: primary human bronchial epithelial cells; actives raise or lower the signal. Summed up: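 IP-10 quantified by ELISA serves as the endpoint. Cells: primary human bronchial epithelium, read 24 h after compound addition. Activity is derived by bidirectional fitting with DMSO as negative control.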

Read-out in assay [5]: Plasminogen activator inhibitor-1 (PAI1), SERPINE1 (gene 5054)
Briefly: BSK_BE3C_PAI1: BioMAP Diversity Plus: BE3C Assay for Plasminogen activator inhibitor-1 (PAI1) Biomarker Activity (AID 2283037). To be noted: primary human bronchial epithelial cells; actives raise or lower the signal. The procedure, abridged: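 Values derive from bidirectional fitting against DMSO baseline of PAI-1 levels, measured by ELISA in human bronchial epithelial cells 24 h after compound addition.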

Read-out in assay [6]: urokinase plasminogen activator (uPA), PLAU (gene 5328)
The experiment in a line: BSK_BE3C_uPA: BioMAP Diversity Plus: BE3C Assay for urokinase plasminogen activator (uPA) Biomarker Activity (AID 2283038).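 On outcome: uPA protein level quantified by ELISA in cell cultures; uPA read one day after compound addition.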 To be noted: primary human bronchial epithelial cells; actives raise or lower the signal. Summed up: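 ELISA read-out of uPA in human lung primary bronchial epithelial cultures, 24 h post-dosing. Gain or loss of signal fitted bidirectionally relative to DMSO baseline; cytotoxicity checked in parallel cultures via SRB total protein stain.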

Read-out in assay [7]: Urokinase-type plasminogen activator receptor (uPAR), PLAUR (gene 5329)
The experiment in a line: BSK_BE3C_uPAR: BioMAP Diversity Plus: BE3C Assay for Urokinase-type plasminogen activator receptor (uPAR) Biomarker Activity (AID 2283039).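 On outcome: uPAR protein level measured by ELISA on the cells; cells exposed to compound for one day before measurement.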 The settings on record: primary human bronchial epithelial cells; actives raise or lower the signal. The procedure, abridged: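 Steps: dose human primary bronchial epithelial cells, incubate 24 h, measure uPAR by ELISA, then fit gain- or loss-of-signal response bidirectionally relative to DMSO.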

Read-out in assay [8]: Vascular cell adhesion molecule 1 (VCAM1), VCAM1 (gene 7412)
The experiment in a line: BSK_4H_VCAM1: BioMAP Diversity Plus: 4H Assay for Vascular cell adhesion molecule 1 (VCAM1) Biomarker Activity (AID 2283033).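 On outcome: cell-surface VCAM-1 protein measured by ELISA.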 The settings on record: primary human endothelial cells (HUVEC); actives raise or lower the signal. Summed up: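 Chemicals are added to primary human umbilical vein endothelial cells. After 24 h, VCAM-1 levels are measured by ELISA. Values come from bidirectional fitting referenced to DMSO.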

Read-out in assay [9]: Monokine induced gamma interferon (MIG), CXCL9 (gene 4283)
Briefly: BSK_BE3C_MIG: BioMAP Diversity Plus: BE3C Assay for Monokine induced gamma interferon (MIG) Biomarker Activity (AID 2283035). The settings on record: primary human bronchial epithelial cells; actives raise or lower the signal. The procedure, abridged:
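ELISA quantified MIG after 24 h exposure of primary bronchial epithelial cultures, analysed in both directions relative to DMSO. Cytotoxicity tracked in parallel cultures by sulforhodamine B staining.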

Read-out in assay [10]: Transforming growth factor beta 1 (TGFb1), TGFB1 (gene 7040)
The experiment in a line: BSK_BE3C_TGFb1: BioMAP Diversity Plus: BE3C Assay for Transforming growth factor beta 1 (TGFb1) Biomarker Activity (AID 2283036;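 further: TGF-b1 protein level measured by ELISA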). To be noted: primary human bronchial epithelial cells; actives raise or lower the signal. Summed up: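 Bronchial epithelial primary cells are treated with test chemical, then TGF-b1 is quantified by ELISA after 24 hours. Values derive from bidirectional fitting against DMSO, with cytotoxicity checked by SRB staining in parallel cultures.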

For the molecule `CC1(C)C(C=C(Cl)Cl)C1C(=O)OC(C#N)c1ccc(F)c(Oc2ccccc2)c1` (stereo not drawn), the result in [1], in assay [2], in assay [3], in assay [4], in assay [5] and in [6] was inactive. The result in [7] was inactive.

Regarding `CC(C)(C)C(O)/C(=C\c1ccc(Cl)cc1Cl)n1cncn1` (stereo not drawn), the AC50 is 27.9 µM (active) in assay [1]; 27.5 µM (active) in assay [3]; 31.1 µM (active) in [4]; 27.6 µM (active) in assay [5]; 30.3 µM (active) in [6]; 20 µM (active) in assay [7].

On to `CN1CSC(=S)N(C)C1`, for which the result in [1], in [4], in assay [5], in assay [6] and in assay [7] was inactive. Besides, the AC50 in assay [3] is 20 µM (active).

In the case of `CC(C)N(C(=O)COc1nnc(C(F)(F)F)s1)c1ccc(F)cc1`, the outcome in assay [2], in assay [3], in [8], in assay [4], in [9] and in assay [5] was inactive. The result in assay [6] and in assay [7] was inactive.

In the case of `Cc1[nH]c(=O)n(C(C)(C)C)c(=O)c1Cl`, the result in assay [1], in [3], in assay [4], in assay [5], in assay [6] and in assay [7] was inactive.

For the molecule `COP(=S)(OC)Oc1ccc(SC)c(C)c1`, the outcome in [3], in assay [8], in [4], in [5] and in assay [6] was inactive. In addition, the AC50 in assay [7] was 0.148 µM (active).

Take `CC1(c2ccc(Oc3ccccc3)cc2)OC(=O)N(Nc2ccccc2)C1=O` (stereo not drawn): the outcome in assay [3], in [5], in assay [6] and in [7] was inactive. Further, the AC50 in [4] is 15 µM (active).

Take `CNC(=O)Oc1ccccc1OC(C)C`: the outcome in assay [3], in assay [4], in [9], in [5], in assay [6] and in assay [7] was inactive.

On to `CCOCN(C(=O)CCl)c1c(C)cccc1CC`, for which the result in [2], in assay [5], in [6] and in assay [7] was inactive. Further, the AC50 in [3] was 15.3 µM (active); in assay [4], 16.5 µM (active).

On to `Clc1ccccc1-c1nnc(-c2ccccc2Cl)nn1`, for which the result in assay [3], in [4], in [5], in [6] and in [7] was inactive.

On to `COc1nn(CSP(=S)(OC)OC)c(=O)s1`, for which the result in assay [3], in [4], in assay [5], in [6] and in assay [7] was inactive.

Take `CNC(=O)Oc1cccc(N=CN(C)C)c1`: the AC50 in assay [3] was 26.6 µM (active). Further, the outcome in [8], in [4], in assay [9], in assay [5], in [6] and in assay [7] was inactive.

On to `OCCOc1ccccc1`, for which the outcome in assay [3], in [4], in assay [10], in assay [5], in [6] and in [7] was inactive.

On to `Oc1ccc(Cl)cc1Cc1ccccc1`, for which the AC50 in assay [3] is 34.7 µM (active) [middle of 7 runs]; in assay [4] it was 35.3 µM (active) [middle of 7 runs]; in assay [5], 34.4 µM (active) [middle of 7 runs]; in assay [6] it was 36.3 µM (active) [middle of 7 runs]; in assay [7] it was 32.1 µM (active) [middle of 7 runs].

On to `CCC(C)(NC(=O)c1cc(Cl)c(C)c(Cl)c1)C(=O)CCl` (stereo not drawn), for which the AC50 was 13.6 µM (active) in [3], 34 µM (active) in assay [4], 29.7 µM (active) in [6] and 31.5 µM (active) in assay [7].

Regarding `O=C(O)CCCOc1ccc(Cl)cc1Cl`, the result in assay [3], in [8], in assay [4], in assay [5], in [6] and in assay [7] was inactive.

As for `CNC(=O)/C=C(\C)OP(=O)(OC)OC`, the outcome in [3], in [4], in [9], in [5], in assay [6] and in assay [7] was inactive.

As to `Oc1cc(Cl)ccc1Oc1ccc(Cl)cc1Cl`, the AC50 in assay [3] is 30.3 µM (active) [middle of 4 runs]; in [8], 23.8 µM (active) [middle of 4 runs]; in assay [4], 29.3 µM (active) [middle of 4 runs]; in [5] it was 30.1 µM (active) [middle of 4 runs]; in [6], 31.2 µM (active) [middle of 4 runs]; in assay [7], 30.5 µM (active) [middle of 4 runs].

Take `CCC(C)Nc1c([N+](=O)[O-])cc(C(C)(C)C)cc1[N+](=O)[O-]` (stereo not drawn): the outcome in assay [3], in [4], in assay [5], in assay [6] and in [7] was inactive. Also, the AC50 in assay [8] was 15.8 µM (active).

On to `CC[C@H](C)[C@H]1O[C@]2(C=C[C@@H]1C)C[C@@H]1C[C@@H](C/C=C(\C)[C@@H](O[C@H]3C[C@H](OC)[C@@H](O[C@H]4C[C@H](OC)[C@@H](O)[C@H](C)O4)[C@H](C)O3)[C@@H](C)/C=C/C=C3\CO[C@@H]4[C@H](O)C(C)=C[C@@H](C(=O)O1)[C@]34O)O2` (tested in a mixture with another compound), for which the AC50 in [3] was 5.87 µM (active); in assay [8] it was 11.6 µM (active); in assay [4], 5.96 µM (active); in assay [5] it was 5.51 µM (active); in assay [6], 5.41 µM (active); in [7], 6.13 µM (active).

Regarding `O=S1OCC2C(CO1)C1(Cl)C(Cl)=C(Cl)C2(Cl)C1(Cl)Cl` (stereo not drawn), the AC50 in assay [3] was 26.6 µM (active); in assay [4] it was 17.8 µM (active); in [5], 28.8 µM (active); in [6] it was 30.3 µM (active); in [7], 30.7 µM (active).

For `CCc1ccc(C(=O)NN(C(=O)c2cc(C)cc(C)c2)C(C)(C)C)cc1`, the outcome in assay [3], in assay [8], in assay [4], in assay [10], in assay [5] and in assay [6] was inactive. In addition, in [7], the result was inactive.

In the case of `COC(=O)c1ccccc1S(=O)(=O)NC(=O)N(C)c1nc(C)nc(OC)n1`, the result in assay [3], in assay [4], in assay [9], in [5], in assay [6] and in assay [7] was inactive.

Turning to `Cc1cc(C)nc(NC(=O)NS(=O)(=O)c2ccccc2C(=O)OC2COC2)n1`, the outcome in assay [3], in [8], in assay [4], in assay [10], in assay [5] and in assay [6] was inactive. The result in assay [7] was inactive.

In the case of `N#Cc1c(Cl)c(Cl)c(Cl)c(C#N)c1Cl`, the AC50 in assay [3] is 1.7 µM (active); in assay [4], 2.35 µM (active); in assay [5] it was 2.5 µM (active); in [6] it was 1.69 µM (active); in assay [7], 3.98 µM (active).

The record behind these values is PubChem BioAssay (EPA / NIEHS).
